# Reference: PubChem BioAssay (NCATS)
# Values joined by “and” are separate entries in the source; they are usually repeats but may differ in a detail not shown here. Identical values can stand only once. Inconclusive results are not listed. Entries that show only a call come without a potency. Some structures have more than one record in an assay (separate samples or runs), and their calls can disagree. Active and inactive are the calls of the source. Unless noted, the call rests on the fitted dose curve; in most records, active means well fitted curve in the direction sought with a large enough effect; inconclusive means small, poorly fitted or top-dose-only effect, or another doubt; inactive means no such curve, though single readings can be large; an effect the other way counts as inactive or inconclusive.
# Legend:
# [1] = target: Cytochrome P450 2D6 (Homo sapiens) (UniProt P10635); assay: Cytochrome P450 family 2 subfamily D member 6 (CYP2D6) small molecule antagonists: luciferase biochemical (cell-free) qHTS assay (AID 1645840; active means well fitted curve in the direction sought with a large enough effect in the repeat runs; an effect the other way counts as inactive or inconclusive; further: nearly all actives have a fitted effect of over 55% in size; further: potency means the concentration at half of the fitted maximal effect)
# Cytochrome P450 2D6 (Homo sapiens), sequence (P10635 whole entry, looked up): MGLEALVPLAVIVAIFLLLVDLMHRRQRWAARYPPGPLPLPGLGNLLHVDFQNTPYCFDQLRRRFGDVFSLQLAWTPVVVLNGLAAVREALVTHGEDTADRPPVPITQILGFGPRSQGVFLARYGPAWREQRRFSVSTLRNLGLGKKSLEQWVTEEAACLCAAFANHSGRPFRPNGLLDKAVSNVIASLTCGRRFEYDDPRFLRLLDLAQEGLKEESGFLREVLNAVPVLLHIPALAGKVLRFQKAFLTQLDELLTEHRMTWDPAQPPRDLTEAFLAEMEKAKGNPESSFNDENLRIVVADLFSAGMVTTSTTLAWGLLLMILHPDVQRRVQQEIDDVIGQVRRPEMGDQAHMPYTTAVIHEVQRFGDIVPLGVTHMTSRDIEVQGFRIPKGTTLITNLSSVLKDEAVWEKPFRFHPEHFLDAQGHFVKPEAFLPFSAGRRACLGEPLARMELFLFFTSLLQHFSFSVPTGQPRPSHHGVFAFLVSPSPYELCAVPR
# In short: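 P450-Glo CYP2D6 system: proluciferin substrate converted by enzyme to luciferin, read by luminescence proportional to activity. Enzyme-substrate mix with compound 10 min at room temperature, then NADPH regeneration 1 h before detection reagent.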
# [2] = target: Cytochrome P450 2C9 (Homo sapiens) (UniProt P11712); assay: Cytochrome P450 family 2 subfamily C member 9 (CYP2C9) small molecule antagonists: luciferase biochemical (cell-free) qHTS assay (AID 1645842; active means well fitted curve in the direction sought with a large enough effect in the repeat runs; an effect the other way counts as inactive or inconclusive; further: nearly all actives have a fitted effect of over 55% in size; further: potency means the concentration at half of the fitted maximal effect)
# Cytochrome P450 2C9 (Homo sapiens), sequence (P11712 whole entry, looked up): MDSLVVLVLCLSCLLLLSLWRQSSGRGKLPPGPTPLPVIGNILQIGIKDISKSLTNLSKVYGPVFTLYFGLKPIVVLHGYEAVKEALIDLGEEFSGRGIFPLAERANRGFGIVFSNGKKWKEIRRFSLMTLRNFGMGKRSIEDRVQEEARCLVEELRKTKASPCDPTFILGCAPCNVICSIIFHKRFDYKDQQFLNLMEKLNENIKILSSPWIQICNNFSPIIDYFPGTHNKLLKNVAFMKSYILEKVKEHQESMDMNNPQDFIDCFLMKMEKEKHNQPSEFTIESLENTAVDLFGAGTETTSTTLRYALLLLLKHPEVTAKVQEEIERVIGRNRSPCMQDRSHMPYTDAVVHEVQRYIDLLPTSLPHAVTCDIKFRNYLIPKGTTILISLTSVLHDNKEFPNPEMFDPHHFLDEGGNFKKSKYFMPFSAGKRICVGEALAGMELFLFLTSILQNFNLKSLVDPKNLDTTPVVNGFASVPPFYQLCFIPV
# In short: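 P450-Glo CYP2C9 system: proluciferin substrate with enzyme in mix containing 0.4% BSA, 10 min at room temperature, then NADPH regeneration solution added and incubated 1 h at 37C. Detection reagent stopped reaction; luminescence read after 20 min as RLU.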
# [3] = Primary qHTS for inhibitors of nuclear receptor binding SET domain protein 2 (NSD2) in an isogenic RCH-ACV NSD2 p.E1099K mutant (9B) (AID 1645876); further: nearly all actives have a fitted effect of over 70% in size; further: potency means the concentration at half of the fitted maximal effect
# [4] = Primary qHTS for inhibitors of nuclear receptor binding SET domain protein 2 (NSD2) in an RCH-ACV wild type WT cells (2C) (AID 1645877); further: nearly all actives have a fitted effect of over 70% in size; further: potency means the concentration at half of the fitted maximal effect
# [5] = NCATS anti-infectives library activity on HEK293 viability as a counter-qHTS vs the C. elegans viability qHTS (AID 1745854);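 further: HEK293 cells exposed to compounds for 24 hr before the viability read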
# In short: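 Counter-screen for cytotoxicity: HEK293, 24 hr, 37C, compounds up to 41.7 uM final (a dilution series, 1:5). Readout CellTiter-Glo luminescence, 10 min RT. Digitonin control, […] uM final.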
# [6] = target: Cytochrome P450 3A4 (Homo sapiens) (UniProt P08684); assay: Cytochrome P450 family 3 subfamily A member 4 (CYP3A4) small molecule antagonists: luciferase qHTS assay (AID 1645841; active means well fitted curve in the direction sought with a large enough effect in the repeat runs; an effect the other way counts as inactive or inconclusive; further: potency means the concentration at half of the fitted maximal effect; nearly all actives have a fitted effect of over 45% in size)
# Cytochrome P450 3A4 (Homo sapiens), sequence (P08684 whole entry, looked up): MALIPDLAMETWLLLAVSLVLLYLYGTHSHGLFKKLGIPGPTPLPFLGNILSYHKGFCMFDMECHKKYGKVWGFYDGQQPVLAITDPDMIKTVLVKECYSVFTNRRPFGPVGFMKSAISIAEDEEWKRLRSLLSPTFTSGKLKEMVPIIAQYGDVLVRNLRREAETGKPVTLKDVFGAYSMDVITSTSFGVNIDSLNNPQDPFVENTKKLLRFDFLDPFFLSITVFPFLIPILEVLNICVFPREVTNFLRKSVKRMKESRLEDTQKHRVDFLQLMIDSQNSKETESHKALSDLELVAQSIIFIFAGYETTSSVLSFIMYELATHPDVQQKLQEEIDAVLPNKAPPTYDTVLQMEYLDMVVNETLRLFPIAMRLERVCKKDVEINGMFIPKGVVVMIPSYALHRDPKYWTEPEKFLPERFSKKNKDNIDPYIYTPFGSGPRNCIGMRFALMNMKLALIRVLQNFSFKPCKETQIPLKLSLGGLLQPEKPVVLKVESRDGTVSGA
# In short: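 Luminescent CYP3A4 activity readout: compounds plus enzyme-substrate mix 10 min at room temperature, reaction started with NADPH regenerating system for 1 h, stopped with detection reagent, read after 20 min. Ketoconazole served as control.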
# [7] = target: Rap guanine nucleotide exchange factor 3 (Homo sapiens) (UniProt O95398); assay: Confirmatory qHTS for antagonist of cAMP-regulated guanine nucleotide exchange factor 3 (EPAC1) (AID 1645880); further: nearly all actives have a fitted effect of over 55% in size; further: potency means the concentration at half of the fitted maximal effect
# Rap guanine nucleotide exchange factor 3 (Homo sapiens), sequence (O95398 whole entry, looked up): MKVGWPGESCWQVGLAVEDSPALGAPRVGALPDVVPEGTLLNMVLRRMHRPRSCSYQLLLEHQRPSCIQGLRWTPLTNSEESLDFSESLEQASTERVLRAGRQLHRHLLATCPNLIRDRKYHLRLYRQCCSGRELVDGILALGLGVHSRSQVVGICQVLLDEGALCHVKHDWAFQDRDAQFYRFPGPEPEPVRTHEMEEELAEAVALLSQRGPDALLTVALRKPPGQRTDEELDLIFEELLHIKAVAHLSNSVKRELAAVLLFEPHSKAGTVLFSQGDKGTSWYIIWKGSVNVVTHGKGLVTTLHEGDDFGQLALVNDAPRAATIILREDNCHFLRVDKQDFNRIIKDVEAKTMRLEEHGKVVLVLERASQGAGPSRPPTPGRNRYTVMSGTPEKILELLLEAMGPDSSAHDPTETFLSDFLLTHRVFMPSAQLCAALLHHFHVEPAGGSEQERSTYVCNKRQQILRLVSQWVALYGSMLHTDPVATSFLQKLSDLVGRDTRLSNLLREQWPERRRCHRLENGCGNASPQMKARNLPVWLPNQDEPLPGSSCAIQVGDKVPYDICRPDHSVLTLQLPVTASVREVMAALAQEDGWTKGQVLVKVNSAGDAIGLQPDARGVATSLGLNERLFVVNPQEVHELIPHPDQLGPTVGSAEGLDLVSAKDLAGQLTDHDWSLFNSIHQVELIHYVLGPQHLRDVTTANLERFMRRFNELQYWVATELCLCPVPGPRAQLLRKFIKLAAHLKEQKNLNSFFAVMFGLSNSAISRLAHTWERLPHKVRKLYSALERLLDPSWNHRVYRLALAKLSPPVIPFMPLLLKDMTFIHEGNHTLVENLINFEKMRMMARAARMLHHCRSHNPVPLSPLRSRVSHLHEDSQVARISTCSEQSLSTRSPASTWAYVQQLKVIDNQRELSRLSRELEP
# In short: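 Released BODIPY-GDP fluoresces less than Rap1-bound BODIPY-GDP; the signal is followed at 480/540 nm at 5-min intervals over 30 min, after 5 min at room temperature. Reactions contain 100 nM EPAC1, 250 nM RAP1B-BODIPY-GDP and 50 uM GDP; results are normalized to ATA and DMSO.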
# [8] = target: Rap guanine nucleotide exchange factor 3 (Homo sapiens) (UniProt O95398); assay: Confirmatory qHTS for agonist of cAMP-regulated guanine nucleotide exchange factor 3 (EPAC1) (AID 1645881);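 further: EPAC1 catalysed release of BODIPY-GDP from Rap1B seen as fluorescence loss; nearly all actives have a fitted effect of over 75% in size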
# [9] = target: Rap guanine nucleotide exchange factor 4 (Homo sapiens) (UniProt Q8WZA2); assay: Confirmatory qHTS for agonist of cAMP-regulated guanine nucleotide exchange factor 4 (EPAC2) (AID 1645884);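 further: nucleotide exchange releases bodipy-GDP from Rap1 and this lowers its fluorescence; nearly all actives have a fitted effect of over 65% in size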
# Rap guanine nucleotide exchange factor 4 (Homo sapiens), sequence (Q8WZA2 whole entry, looked up): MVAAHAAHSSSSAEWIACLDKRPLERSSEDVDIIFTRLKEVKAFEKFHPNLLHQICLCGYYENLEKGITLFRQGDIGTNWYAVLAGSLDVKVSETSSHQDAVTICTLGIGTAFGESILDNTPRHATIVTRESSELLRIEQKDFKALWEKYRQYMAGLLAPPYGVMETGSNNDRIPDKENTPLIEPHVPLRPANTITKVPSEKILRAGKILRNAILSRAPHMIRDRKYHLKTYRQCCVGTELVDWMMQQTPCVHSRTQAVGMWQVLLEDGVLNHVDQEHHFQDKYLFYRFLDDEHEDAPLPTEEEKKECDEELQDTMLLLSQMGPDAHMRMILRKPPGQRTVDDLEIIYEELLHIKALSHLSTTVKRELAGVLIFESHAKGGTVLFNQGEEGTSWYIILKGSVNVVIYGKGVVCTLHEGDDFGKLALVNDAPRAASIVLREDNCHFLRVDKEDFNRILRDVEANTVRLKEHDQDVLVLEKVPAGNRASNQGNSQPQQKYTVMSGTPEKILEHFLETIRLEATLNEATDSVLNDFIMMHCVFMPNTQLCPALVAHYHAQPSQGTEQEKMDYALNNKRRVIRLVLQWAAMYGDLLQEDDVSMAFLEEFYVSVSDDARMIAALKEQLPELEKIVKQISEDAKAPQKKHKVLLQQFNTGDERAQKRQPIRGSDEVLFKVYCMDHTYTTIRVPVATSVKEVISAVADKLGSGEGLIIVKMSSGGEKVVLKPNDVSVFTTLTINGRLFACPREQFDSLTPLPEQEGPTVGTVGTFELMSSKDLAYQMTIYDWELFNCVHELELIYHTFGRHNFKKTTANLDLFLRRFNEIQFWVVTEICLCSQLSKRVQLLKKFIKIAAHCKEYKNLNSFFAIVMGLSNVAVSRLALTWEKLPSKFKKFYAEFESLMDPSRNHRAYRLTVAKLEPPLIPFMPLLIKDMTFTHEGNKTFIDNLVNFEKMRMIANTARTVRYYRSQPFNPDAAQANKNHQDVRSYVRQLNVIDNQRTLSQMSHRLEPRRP
# [10] = target: Rap guanine nucleotide exchange factor 4 (Homo sapiens) (UniProt Q8WZA2); assay: Confirmatory qHTS for antagonist of cAMP-regulated guanine nucleotide exchange factor 4 (EPAC2) (AID 1645885); further: nearly all actives have a fitted effect of over 25% in size; further: potency means the concentration at half of the fitted maximal effect
# [11] = target: Rap guanine nucleotide exchange factor 3 (Homo sapiens) (UniProt O95398); assay: Counterscreen qHTS for antagonist of cAMP-regulated guanine nucleotide exchange factor 3 (EPAC1) (AID 1645888)
# In short: (§1)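 Rap1B-BODIPY-GDP 250 nM + GDP 50 uM; cpds 7-pt, final 9.74 nM–152 uM (activator mode) or from 7.32 nM upwards (inhibitor mode); RT; FI 480/540 nm at 5 and 30 min, then ± cAMP, reread.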
# [12] = target: Rap guanine nucleotide exchange factor 3 (Homo sapiens) (UniProt O95398); assay: Counterscreen qHTS for agonist of cAMP-regulated guanine nucleotide exchange factor 3 (EPAC1) (AID 1645889); further: nearly all actives have a fitted effect of over 40% in size
# In short: as §1
# [13] = NCATS anti-infectives library activity on the primary C. elegans qHTS viability assay (AID 1745855; calls by dose curve); settings: C. elegans worm area imaging, day 7; at 41.8 µM (top of the series) unless noted
# In short: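 GFP read-out by 488 nm laser cytometry at day 0, 3 and 7, gated on object perimeter, area and peak intensity, scored viability of PE254-GFP-FLuc worms exposed to compound in S medium with bacterial capsules at 21 °C.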
structure (smiles),measurement,setting,value
CCN(CC)CCNc1ccc(CO)c2sc3ccccc3c(=O)c12,Potency,[1],4.36 µM (active)
same,Potency,[2],inactive
same,Potency,[3],2.66 µM (active)
same,Potency,[4],1.33 µM (active)
same,outcome,[5],inactive
O[C@@H](c1cc(C(F)(F)F)nc2c(C(F)(F)F)cccc12)[C@H]1CCCCN1,Potency,[3],7.5 µM (active)
O=C(O)c1ccc(S(=O)(=O)N(Cl)Cl)cc1,Potency,[1],inactive
same,Potency,[2],inactive
same,Potency,[3],inactive
same,Potency,[4],inactive
CCC(C(=O)OCCOCCN(CC)CC)c1ccccc1 (centres undefined),Potency,[1],11 µM (active)
same,Potency,[3],inactive
same,Potency,[4],inactive
O=C1OC2(c3ccccc31)c1cc(Br)c(O)c(Br)c1Oc1c2cc(Br)c(O)c1Br,Potency,[6],17.4 µM (active)
same,Potency,[2],12.3 µM (active)
CCc1oc2ccccc2c1C(=O)c1cc(Br)c(O)c(Br)c1,Potency,[7],39.5 µM (active) and 39.8 µM (active)
same,outcome,[8],inactive
same,outcome,[9],inactive
same,Potency,[10],27.8 µM (active)
same,"activity change, negative = inhibition",[10],-17.2% [at 12.7 µM] (inactive)
same,outcome,[11],inactive
same,outcome,[12],inactive
CCCN(CCC)S(=O)(=O)c1ccc(C(=O)O)cc1,Potency,[1],inactive
same,Potency,[2],inactive
same,Potency,[3],inactive
same,Potency,[4],inactive
same,outcome,[5],inactive
CC(=O)NO,Potency,[2],inactive
same,Potency,[3],inactive
same,Potency,[4],inactive
Oc1ccc(Cl)cc1Cc1cc(Cl)ccc1O,Potency,[1],27.5 µM (active)
same,Potency,[2],7.76 µM (active)
same,Potency,[4],18.8 µM (active)
same,outcome,[8],inactive
same,Potency,[10],35 µM (active)
CCCCNC(=O)NS(=O)(=O)c1ccc(N)cc1,Potency,[1],inactive
same,Potency,[2],inactive
same,Potency,[3],inactive
same,Potency,[4],inactive
CC1CCc2c(N3CCC(O)CC3)c(F)cc3c(=O)c(C(=O)O)cn1c23 (centres undefined),Potency,[1],inactive
same,Potency,[2],inactive
same,Potency,[3],inactive
same,Potency,[4],inactive
CN1CCC[C@@H]1CCO[C@](C)(c1ccccc1)c1ccc(Cl)cc1,Potency,[3],21.1 µM (active)
same,Potency,[4],13.3 µM (active)
Nc1ccc(S(=O)(=O)Nc2cnc3ccccc3n2)cc1,Potency,[1],inactive
same,Potency,[2],15.5 µM (active)
same,Potency,[3],inactive
same,Potency,[4],inactive
Cc1ccc2c(Br)cc(Br)c(O)c2n1,Potency,[1],inactive
same,Potency,[2],inactive
same,Potency,[3],7.5 µM (active)
same,Potency,[4],2.37 µM (active)
Cc1ccc(S(=O)(=O)NC(=O)NC2CCCC2)cc1,Potency,[1],inactive
same,Potency,[2],inactive
same,Potency,[3],inactive
same,Potency,[4],inactive
O=c1[nH]c(=O)n([C@H]2C[C@H](O)[C@@H](CO)O2)cc1F,Potency,[1],inactive
same,Potency,[3],13.3 nM (active) and 29.5 nM (active)
same,Potency,[4],8.4 nM (active) and 46.8 nM (active)
c1ccc(CC2=NCCN2)cc1,Potency,[2],inactive
same,Potency,[3],8.41 µM (active)
same,Potency,[4],5.31 µM (active)
Oc1ccccc1C=NCc1ccccc1,Potency,[2],inactive
same,Potency,[3],inactive
CCCCCCCCCCC[C@@H](C[C@@H]1OC(=O)[C@H]1CCCCCC)OC(=O)[C@H](CC(C)C)NC=O,Potency,[1],inactive
same,Potency,[2],2.75 µM (active)
same,Potency,[3],inactive
same,Potency,[4],inactive
same,outcome,[5],inactive
CCOC(=O)C(C#N)=C(c1ccccc1)c1ccccc1,Potency,[1],inactive
same,Potency,[2],2.45 µM (active)
same,Potency,[3],inactive
same,Potency,[4],inactive
same,Potency,[7],inactive
same,outcome,[8],inactive
same,outcome,[9],inactive
same,Potency,[10],49.4 µM (active)
O=C(O)P(=O)(O)O,Potency,[1],inactive
same,Potency,[2],inactive
same,outcome,[5],inactive
C[C@H]1O[C@@H](O[C@H]2CC[C@@]3(C)[C@H](CC[C@@H]4[C@@H]3C[C@@H](O)[C@]3(C)[C@@H](C5=CC(=O)OC5)CC[C@]43O)C2)C[C@H](O)[C@@H]1O[C@H]1C[C@H](O)[C@H](O[C@H]2C[C@H](O)[C@H](O[C@@H]3O[C@H](CO)[C@@H](O)[C@H](O)[C@H]3O)[C@@H](C)O2)[C@@H](C)O1,Potency,[1],inactive
same,Potency,[2],inactive
same,Potency,[3],0.0668 µM (active)
same,Potency,[4],0.0944 µM (active)
CCCCc1cc2ccccc2c(OCCN(C)C)n1,Potency,[1],2.19 µM (active)
same,Potency,[2],inactive
same,Potency,[4],18.8 µM (active)
C#C[C@]1(O)CC[C@H]2[C@@H]3CCc4cc(OC)ccc4[C@H]3CC[C@@]21C,Potency,[1],inactive
same,Potency,[3],inactive
same,Potency,[4],inactive
CCCCCCCCCCCCSCCOCCO,Potency,[2],12.3 µM (active)
same,Potency,[3],inactive
same,Potency,[4],inactive
CN1CCc2cccc3c2[C@H]1Cc1ccc(O)c(O)c1-3,Potency,[2],inactive
same,Potency,[3],6.68 µM (active)
same,Potency,[4],7.5 µM (active)
O=C(Nc1ccc([N+](=O)[O-])cc1)Nc1ccc([N+](=O)[O-])cc1,Potency,[1],inactive
same,Potency,[2],inactive
same,Potency,[3],inactive
same,Potency,[4],inactive
CCCCCCCCCCCCOCCOCCOCCOCCOCCOCCOCCOCCOCCO,Potency,[1],12.3 µM (active)
same,Potency,[4],11.9 µM (active)
COc1cc([C@H]2Oc3cc([C@H]4Oc5cc(O)cc(O)c5C(=O)[C@@H]4O)ccc3O[C@@H]2CO)ccc1O,Potency,[1],inactive
same,Potency,[2],8.71 µM (active)
same,Potency,[3],inactive
same,Potency,[4],inactive and 23.5 µM (active)
FC(F)(F)C(F)(F)C(F)(F)C(F)(F)C(F)(F)C(F)(F)C(F)(F)C(F)(F)Br,Potency,[1],inactive
same,Potency,[3],inactive
same,Potency,[4],inactive
OC[C@H]1O[C@@H](Oc2ccc(O)cc2)[C@H](O)[C@@H](O)[C@@H]1O,Potency,[1],inactive
same,Potency,[2],inactive
same,outcome,[5],inactive
same,outcome,[13],inactive [at 83.3 µM]
O=C1[C@H](CC[C@H](O)c2ccc(F)cc2)[C@@H](c2ccc(O)cc2)N1c1ccc(F)cc1,Potency,[1],15.5 µM (active) and 9.52 µM (active)
same,Potency,[3],23 µM (active)
CCCCCCCCNC(C)C(O)c1ccc(SC(C)C)cc1 (centres undefined),Potency,[1],1.38 µM (active) and 8.49 µM (active)
same,Potency,[3],10.6 µM (active)
same,Potency,[4],7.5 µM (active)
